High-throughput results (PubChem)
Vaccinia Venus: vaccinia inhibition (Venus reporter); Vaccinia virus Venus reporter expression, fluorescence; Potency, µM (series often up to 36.5 µM), without a hit: at the top dose activity change, negative = inhibition, hits mostly inhibitors; actives 0.46% (n = 330,000); AID 720580; calls by dose curve; tested in A549 cells; further: potency means the concentration at half of the fitted maximal effect; nearly all actives have a fitted effect of over 30% in size
FMDV inh: foot and mouth disease virus antiviral activity; FMDV antiviral cell-based qHTS; Potency, µM (doses to about 57.9 µM), inactives show at the highest dose activity change, negative = inhibition, hits mostly inhibitors; actives 1.2% (n = 410,000); AID 1159524; calls by dose curve; tested in HEK293T cells; further: read-out not given here; potency means the concentration at half of the fitted maximal effect; nearly all actives have a fitted effect of over 45% in size
HCMV antiviral: inhibitors of human cytomegalovirus; HFF cells, HCMV-luciferase reporter, 72 h; stronger effect = lower value; activity change, negative = inhibition, % at 57.5 µM; actives 4.5% (n = 410,000); in the data active means activity change below about -60%; inconclusive means no clear call, values can overlap the other calls; inactive means above about -39%
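Human foreskin fibroblasts infected with luciferase-reporter HCMV at MOI 1 PFU/cell, compounds at two doses. Luciferase measured 72 h post infection; normalized to buffer-only basal and Salinomycin (10uM) controls.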
HCV inh: inhibitors of hepatitis C virus infection; Huh7.5.1 HCVcc-Cre infection, luciferase reporter, 44 h; AID 651820; actives 3.4% (n = 340,000); Potency, µM (highest dose often 41.8 µM), without a hit: at the highest dose activity change, negative = inhibition, hits mostly inhibitors; active means well fitted inhibition curve with a large enough effect; inconclusive means small, poorly fitted or top-dose-only effect, or another doubt; inactive means no such curve, though single readings can be large or run the other way; further: potency means the concentration at half of the fitted maximal effect
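Reporter virus HCVcc-Cre (~0.5 moi) infects cells exposed to compound; seeding density 1,000 cells/well with 4 h settling beforehand. Luminescence, 15 sec read, taken 44 h post-infection following a 15 min RT substrate incubation.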
VACV mCherry inh: inhibitors of vaccinia virus infection (mCherry reporter signal); actives 0.63% (n = 310,000); Potency, µM (series often up to 36.5 µM), without a hit: top-dose activity change, negative = inhibition, hits mostly inhibitors; Vaccinia virus mCherry reporter infection, fluorescence; calls by dose curve; tested in A549 cells; further: potency means the concentration at half of the fitted maximal effect; nearly all actives have a fitted effect of over 35% in size
Numbers without * were called inactive; i = inactive; ? = inconclusive; · = no result shown; [ ] = another dose, or the depositor's remark. An excerpt weighted towards active compounds, which were near 7.3% of everything screened. On the % scale 0 is the no-effect control and ±100 the full control effect.

SMILES | Vaccinia Venus | FMDV inh | HCMV antiviral | HCV inh | VACV mCherry inh
Cc1nc2c(-c3ccc(Cl)cc3)c(C)[nH]n2c(=O)c1Cc1ccccc1 | ? | -29.4% | -99.1* | ? | 6.31µM*
COc1ccc(CCNC(=O)c2c(C)oc3nc(C)nc(N4CCOCC4)c23)cc1OC | -11.1% | 7.0% | 12.1 | · | i
COC(=O)CSc1nc(N)c(C#N)c(-c2ccc(O)cc2)c1C#N | · | 3.98µM* | 4.5 | 1.0% | ·
O=C(CSC1=NNC(c2ccccn2)S1)Nc1ccccc1 (stereo unspecified) | · | 4.4% | -97.5* | 14.1µM* | ·
Cc1ccccc1C(=O)Nc1cccc(OCc2cc(=O)n3cccc(C)c3n2)c1 | -9.1% | -18.8% | -30.3 | · | -6.7%
Cc1ccc(SCc2cc(=O)[nH]c(/N=C(\N)Nc3ccccc3Sc3ccccc3)n2)cc1 | -6.3% | -17.6% | -93.5* | 14.6% | -12.2%
Cc1ccc(NS(=O)(=O)c2ccc(-n3cccn3)cc2)cc1C | -13.7% | 13.9% | -92.9* | ? | -29.2%
C=CC(=O)NC(NC(=O)C=C)c1ccccc1F | ? | -6.8% | -26.9 | 15.2% | 7.94µM*
Cc1ccc(C)c(N2CCN(S(=O)(=O)c3cc(C(=O)Nc4ccc(Oc5ccccc5)cc4)ccc3F)CC2)c1 | -31.6% | -25.2% | -65.1* | · | ?
Cc1cc(C(=O)COc2ccc(-c3nnco3)cc2)c(C)n1Cc1ccccc1 | · | ? | -69.6* | ? | ·
Clc1ncc(C#Cc2ccccc2)c2ncncc12 | -12.0% | · | · | · | -12.8%
O=S(=O)(NCc1cn2ccsc2n1)c1ccc(Oc2ccccc2)cc1 | ? | ? | ? | 7.94µM* | ·
COc1cccc(CNc2nc3cc(-c4ccc(OC)c(OC)c4)sc3c(=O)n2C)c1 | -29.8% | ? | 21.0 | · | -8.1%
CCOc1cc(C2Nc3ccccc3C(=O)N2Cc2ccco2)ccc1OCc1ccccc1Cl (stereo unspecified) | -3.0% | · | · | · | 17.8%
O=C(O)/C=C\C(=O)Nc1ccccc1C#Cc1ccccc1 | · | 34.7% | -13.2 | 11.2µM* | ·
Cc1cccc(N2CCN(C(=O)Cn3ncc4c3-c3cc(C)ccc3OC4)CC2C)c1 (stereo unspecified) | -3.1% | -14.1% | -18.6 | · | -16.4%
COc1cccc(CNc2nc3cc(-c4ccsc4)sc3c(=O)n2C)c1OC | -13.8% | 31.6µM* | -68.3* | · | 13.3%
CCOC(=O)c1ccc(N2C(=O)c3n[nH]c(-c4cccs4)c3C2c2ccc(C(C)C)cc2)cc1 (stereo unspecified) | -20.8% | ? | -105.7* | · | -24.7%
COc1ccc(-c2nc3sc(CCNS(=O)(=O)c4c(C)cc(C)cc4C)c(C)n3n2)cc1 | ? | 17.2% | -82.5* | · | ?
Cc1ccc(NC(=O)C(Cc2ccccc2)n2cccc2)cc1C (stereo unspecified) | -8.8% | -8.6% | ? | · | -13.0%
CC1(C)CC(=O)c2cc(-c3nc(-c4ccc(Cl)cc4)cs3)c(=O)n(-c3cccc(F)c3)c2C1 | -4.2% | 7.5% | -6.5 | · | -6.8%
Cc1ccc(S(=O)(=O)Nc2cccnc2Oc2ccc(Cl)cc2)cc1 | · | -17.4% | 14.3 | -7.4% | ·
CCc1ccc(N/C(N)=N/c2nc(CSc3ccccn3)cc(=O)[nH]2)cc1 | 0.8% | ? | -84.6* | ? | i
CCC(C)C(=O)Nc1nc(-c2ccc3c(c2)NC(=O)CO3)cs1 (stereo unspecified) | · | -18.6% | 65.7 | ? | ·
Cn1c(CCN2CCCC2)nc2cc(NC(=O)COc3ccc(Cl)cc3)ccc21 | -18.8% | -0.9% | ? | · | i
SMILES | Vaccinia Venus | FMDV inh | HCMV antiviral | HCV inh | VACV mCherry inh
COc1ccc(C(=O)NC(NC(=O)c2ccc(OC)cc2)c2ccccc2F)cc1 | -19.8% | -10.5% | -36.8 | -21.9% | i
Cc1ccc(CSc2nnc(CCNC(=O)OC(C)(C)C)o2)cc1 | -1.4% | ? | 14.0 | 4.0% | -8.5%
C=Cc1ccc(Cn2c(C(=O)O)c(CNCc3cc(OC)ccc3OC)c3ccc(C)cc32)cc1 | -12.4% | 0.0% | -103.6* | · | -13.9%
CCCC(C(=O)Nc1c(C)cccc1C)N1C(=O)C(=O)c2ccccc21 (stereo unspecified) | · | · | -22.5 | · | ·
O=C(Nc1ccc(NC(=O)c2cccs2)c(Cl)c1)c1cccs1 | -17.2% | 27.8% | ? | 11.2µM* | 0.9%
CCN(CC)S(=O)(=O)c1ccc(NC(=O)[C@H](CSCc2ccccc2)N2Cc3ccccc3C2=O)cc1 | -24.1% | -11.9% | 64.4 | · | ?
Cn1nnnc1SCCCNCc1cccc(OCc2ccccc2)c1 | -17.2% | 1.6% | -39.3 | · | -11.0%
O=C(Nc1ccc(NC(=O)C2CC2)cc1)c1cccs1 | -3.8% | 15.7% | -77.5* | 4.1% | -12.6%
CCn1cc(C(=O)NCCCN2CCCC(C)C2)c(=O)c2cc(S(=O)(=O)N3CCc4ccccc4C3)ccc21 (stereo unspecified) | ? | -15.9% | -73.7* | 11.2µM* | -18.7%
O=C(c1ccccc1)c1ccc(OCC(O)CN2CCN(S(=O)(=O)N3CCCCC3)CC2)cc1 (stereo unspecified) | · | 14.1µM* | -66.9* | ? | ·
O=C(c1ccc(F)cc1)C1CCN(CCCn2c(=O)[nH]c3ccccc32)CC1 | · | · | -33.2 | · | ·
O=[N+]([O-])c1ccc(N(CCO)CCO)c2c1no[n+]2[O-] | 84.3% | ? | -99.0* | · | ?
NC(=O)[C@H]1CC2(CC(c3cccc(NC(=O)COc4ccc(Cl)cc4)c3)=NO2)CN1C(=O)c1ccccc1C(=O)c1ccccc1 (stereo partly specified) | ? | -28.4% | 23.5 | ? | ?
COc1cc(OC)cc(C(=O)Nc2ccc3c(c2)CCCN3C(=O)c2cccs2)c1 | -11.9% | ? | -77.5* | 14.1µM* | -17.1%
O=[N+]([O-])c1ccc(Sc2ncc3ccccn23)nc1 | · | -4.0% | -65.2* | -3.0% | ·
COc1ccc(CC(=O)Nc2nc3ccc(F)cc3s2)cc1S(=O)(=O)N1CCOCC1 | ? | 7.2% | 6.2 | 12.6µM* | -14.8%[1.46 µM]
Cc1nc(-c2ccc(C)c(S(=O)(=O)N3CCC(C(=O)NCc4ccc(F)cc4)CC3)c2)no1 | -20.8% | -21.9% | -22.8 | · | -18.0%
Cc1ccccc1OCC(=O)NCC(C)NC(=O)COc1ccccc1C (stereo unspecified) | -2.3% | · | · | · | 24.9%
COc1ccc(-c2ccc(SCC(=O)Nc3cccc(C(C)=O)c3)nn2)cc1OC | ? | -26.5% | 115.9 | 8.91µM* | -25.1%
Cc1ccc(CN2CCC(CNC(=O)c3ccc(NC(=O)C4=CSCCO4)cc3)CC2)cc1 | · | -0.2% | -33.7 | 12.6µM* | ·
O=C(Nc1ccncc1)Nc1cccc(C(F)(F)F)c1 | · | -0.8% | -79.7* | -24.9% | ·
O=[N+]([O-])c1ccc(O)c(/C=N/Nc2ccccn2)c1 | 5.01µM* | -22.1% | -101.5* | 2.51µM* | 1.78µM*
COC(=O)C1N2C(=O)N(C)[C@H](C(=O)OC)[C@H]2SC1(C)C (stereo partly specified) | -6.7% | · | · | · | i
Cc1c(C(=O)OCc2ccccc2)[nH]c2c1C(=O)CC(c1ccc(Cl)cc1)C2 (stereo unspecified) | -6.6%[7.34 µM] | -11.1% | -68.8* | · | -5.9%[7.34 µM]
CCOc1ccccc1CNC(=O)C(CC)n1nc(C)c2c(C)n(-c3ccccc3)nc2c1=O (stereo unspecified) | -21.3% | ? | -39.5 | · | -23.2%
COc1ccc(C(c2nnnn2-c2ccc(OC)cc2)N2CCC(n3c(=O)[nH]c4ccccc43)CC2)cc1 (stereo unspecified) | -14.0% | ? | -60.7* | · | -25.5%
O=C1/C(=C\c2cccc(O)c2O)SC(=S)N1Cc1ccccc1 | 34.3% | ? | 3.5 | 25.1µM* | -15.2%
S=C(Nc1ccccn1)Nc1ccccc1Cl | -7.8% | 41.1% | -82.8* | ? | i
